# Experimental data taken from PubChem BioAssay (NCATS).
# Values joined by “and” are separate entries in the source; they are usually repeats but may differ in a detail not shown here. Identical values can stand only once. Results filed as inconclusive are left out. Active and inactive are the calls of the source. The call rests on the fitted dose curve; in most records, active means well fitted curve in the direction sought with a large enough effect; inconclusive means small, poorly fitted or top-dose-only effect, or another doubt; inactive means no such curve, though single readings can be large; an effect the other way counts as inactive or inconclusive.
# Legend:
# [1] = Identifying Small Molecule Inhibitors of Pancreatic Cancer Stem Cells (SN12C, Spheroid) (AID 1259360); conditions: Potency: SN12C spheroid viability; series mostly up to 46.1 µM; further: potency means the concentration at half of the fitted maximal effect
# Summary of the method: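 Monolayer and spheroid cultures are compared. Spheroids form over 14 days in stem cell medium on hydrogel-coated low-attachment plates, then are exposed to compound for 48 h before CellTiter-Glo luminescence.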
# [2] = Identifying Small Molecule Inhibitors of Pancreatic Cancer Stem Cells (A278, Adherent) (AID 1259361); conditions: series mostly up to 46.1 µM;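 further: viability read after 48 h compound exposure; nearly all actives have a fitted effect of over 35% in size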
# Summary of the method: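 After a 4 h attachment period, compounds were pinned into wells and cultures held 48 h under standard incubator conditions. Viability was then measured as CellTiter-Glo luminescence following 10 min at room temperature.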
# [3] = Identifying Small Molecule Inhibitors of Pancreatic Cancer Stem Cells (Panc1, Adherent) (AID 1259362); conditions: Potency: viability; series mostly up to 46.1 µM; further: potency means the concentration at half of the fitted maximal effect
# Summary of the method: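 Luminescent ATP readout (CellTiter-Glo) quantifies surviving cells after a 48 h drug incubation. Normalization uses DMSO wells as no inhibition and media-only wells as full inhibition; bortezomib served as positive control.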
# [4] = P-glycoprotein substrates identified in KB-3-1 adenocarcinoma cell line, qHTS therapeutic library screen (AID 1346986); conditions: KB-3-1 parental cells viability, CellTiter-Glo, 72 h; series mostly up to 44.5 µM; further: nearly all actives have a fitted effect of over 60% in size;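 further: potency means the concentration at half of the fitted maximal effect; potency is for cytotoxicity meaning loss of cell viability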
# Summary of the method: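 KB-3-1 parental cells and P-gp-overexpressing KB-8-5-11 (colchicine omitted during assay) plated at 500 cells/well, dosed in dose-response, incubated 72 h at 37 degree C. CellTiter-Glo luminescence read; KB-8-5-11 also tested with tariquidar.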
# [5] = P-glycoprotein substrates identified in KB-8-5-11 adenocarcinoma cell line, qHTS therapeutic library screen (AID 1346987); conditions: KB-8-5-11 (P-gp overexpressing) viability, CellTiter-Glo, 72 h; series mostly up to 44.5 µM; further: nearly all actives have a fitted effect of over 65% in size; further: potency means the concentration at half of the fitted maximal effect
# Summary of the method: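 KB-8-5-11: colchicine-selected sub-line of KB-3-1 over-expressing P-gp; assay medium lacked colchicine. 72 h drug exposure at 37 degree C, CellTiter-Glo.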
# [6] = qHTS of pediatric cancer cell lines to identify multiple opportunities for drug repurposing: Primary screen for TC32 cells (AID 1347089); conditions: TC32 Ewing sarcoma viability, CellTiter-Glo luminescence, 48 h; series mostly up to 45.8 µM; further: nearly all actives have a fitted effect of over 60% in size; further: potency means the concentration at half of the fitted maximal effect
# Summary of the method: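 Luminescent ATP read-out (CellTiter-Glo) of metabolically active TC32 cells after 48 h exposure. Concentration-response curves came from 11-point (MIPE, 0.78 nM–46 µM) or 8-point (NPC, 0.59 nM–46 µM) primary titrations; follow-up used 11 points.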
# [7] = qHTS of pediatric cancer cell lines to identify multiple opportunities for drug repurposing: Primary screen for DAOY cells (AID 1347090); conditions: DAOY medulloblastoma viability, CellTiter-Glo luminescence, 48 h; series mostly up to 46 µM; further: nearly all actives have a fitted effect of over 55% in size; further: potency means the concentration at half of the fitted maximal effect
# Summary of the method: (§1)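 Eight- or eleven-point concentration series, 48 h treatment at 37 degrees C in growth media; readout CellTiter-Glo luminescence. Potency and efficacy were taken from the concentration-response curves.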
# [8] = qHTS of pediatric cancer cell lines to identify multiple opportunities for drug repurposing: Primary screen for SJ-GBM2 cells (AID 1347091); conditions: SJ-GBM2 viability, CellTiter-Glo luminescence, 48 h; series mostly up to 46 µM; further: potency means the concentration at half of the fitted maximal effect
# Summary of the method: as §1
# [9] = qHTS of pediatric cancer cell lines to identify multiple opportunities for drug repurposing: Primary screen for A673 cells (AID 1347092); conditions: A673 Ewing sarcoma viability, CellTiter-Glo ATP luminescence, 48 h; series mostly up to 46 µM; further: potency means the concentration at half of the fitted maximal effect; nearly all actives have a fitted effect of over 45% in size
# Summary of the method: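 Cell viability of A673 measured by CellTiter-Glo ATP luminescence after 48 hours compound exposure. Dilution series spanned 0.78 nM to 46 µM (MIPE, 11-point) or 0.59 nM to 46 µM (NPC, 8-point); bortezomib 2.3 uM positive control.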
# [10] = qHTS of pediatric cancer cell lines to identify multiple opportunities for drug repurposing: Primary screen for SK-N-MC cells (AID 1347093); conditions: SK-N-MC viability, CellTiter-Glo luminescence, 48 h; series mostly up to 46 µM; further: potency means the concentration at half of the fitted maximal effect
# Summary of the method: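 Metabolically active cells were quantified by ATP-dependent luminescence (CellTiter-Glo, 15 min at room temperature) following 48 h treatment. Cells had been plated at 500-1,000 per well and settled for 5 h beforehand.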
# [11] = qHTS of pediatric cancer cell lines to identify multiple opportunities for drug repurposing: Primary screen for BT-37 cells (AID 1347094); conditions: BT-37 viability, CellTiter-Glo luminescence, 48 h; series mostly up to 57.3 µM; further: potency means the concentration at half of the fitted maximal effect
# Summary of the method: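 Cells plated at 500-1,000/well in growth medium, compounds added after 5 h. MIPE tested at 11 points (from 0.78 nM), NPC at 8 points (from 0.59 nM). CellTiter-Glo luminescence after 48 h; concentration-response curves from primary screen.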
# [12] = Identifying Small Molecule Inhibitors of Pancreatic Cancer Stem Cells (Panc1, Spheroid) (AID 1259359); conditions: Panc1 spheroid cancer stem cell viability; series mostly up to 46.1 µM;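 further: potency means the concentration at half of the fitted maximal effect; compound exposure lasted 48 h before reading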
# Summary of the method: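 Adherent (2D) versus sphere (3D) formats; spheres generated 14 d in SCM beforehand. Compound transferred by pin tool after 4 h, 48 h incubation, CellTiter-Glo endpoint.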
# [13] = NS1 protein of Zika virus - qHTS assay to identify small molecule inhibitors in human HEK 293 cells (AID 1347053); conditions: HEK293 ZIKV MR766 infection, NS1 TR-FRET, 24 h; series mostly up to 46.1 µM; further: nearly all actives have a fitted effect of over 55% in size; further: potency means the concentration at half of the fitted maximal effect
# Summary of the method: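 HEK 293; 20 h pre-culture, 37 C/5% CO2; cpd 1 h pre-infection; ZIKV MR766, MOI = 0.5, 24 h, 37 C; TR-FRET NS1 readout (two anti-NS1 Abs); norm. to no-virus vs infected.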
Structure (SMILES),Potency [1],IC50 (viability decrease) [2],Potency [3],Potency [4],Potency [5],Potency [6],Potency [7],Potency [8],Potency [9],Potency [10],Potency [11],Potency [12],Potency [13]
CN1CCN(c2ccc3nc(-c4c(N)c5c(F)cccc5[nH]c4=O)[nH]c3c2)CC1,6620 nM (active),3320 nM (active),33200 nM (active),5170 nM (active),2.64 µM (active) and 8.2 µM (active),14700 nM (active),inactive,20900 nM (active),14800 nM (active),14800 nM (active),15300 nM (active),–,–
CC(NCc1ccc2c(c1)nc(NC(=O)c1ccc(-c3cn[nH]c3)s1)n2CC(C)(C)O)C(C)(C)C (stereo unspecified),469 nM (active),–,264 nM (active),–,–,2620 nM (active),2960 nM (active),–,187 nM (active),743 nM (active),485 nM (active),166 nM (active),4690 nM (active)
CNC(=O)c1cc(Oc2ccc(NC(=O)Nc3cc(C(C)(C)C)nn3-c3ccc4ncccc4c3)c(F)c2)ccn1,–,–,–,–,18.7 µM (active),inactive,18700 nM (active),–,5900 nM (active),–,–,13200 nM (active),inactive
COC(=O)c1ccc2c(C(=Nc3ccc(N(C)C(=O)CN4CCN(C)CC4)cc3)c3ccccc3)c(O)[nH]c2c1,18700 nM (active),4690 nM (active),–,–,–,10400 nM (active),590 nM (active),16600 nM (active),296 nM (active),–,3850 nM (active),13200 nM (active),inactive
Cc1[nH]c2ccccc2c1CCNCc1ccc(C=CC(=O)NO)cc1,–,118 nM (active),148 nM (active),–,0.935 µM (active),1650 nM (active),469 nM (active),148 nM (active),148 nM (active),148 nM (active),273 nM (active),590 nM (active),–
Cc1[nH]nc2ccc(-c3cncc(OC[C@@H](N)Cc4ccccc4)c3)cc12,18700 nM (active),935 nM (active),4690 nM (active),–,2.35 µM (active) and 1.16 µM (active),4660 nM (active),2960 nM (active),743 nM (active),235 nM (active),526 nM (active),1220 nM (active),9350 nM (active),8330 nM (active)
CC(C)c1ccc(Cn2ccc3c4c(N)nc(NC5CC5)nc4ccc32)cc1,8330 nM (active),332 nM (active),743 nM (active),–,1.18 µM (active),–,14800 nM (active),3720 nM (active),2960 nM (active),743 nM (active),12200 nM (active),5260 nM (active),3320 nM (active)
CC1(O)CC(c2nc(-c3ccc4ccc(-c5ccccc5)nc4c3)c3c(N)nccn23)C1 (stereo unspecified),–,–,–,6510 nM (active),14.8 µM (active) and 9.2 µM (active),–,–,10500 nM (active),23500 nM (active),41.8 nM (active),19300 nM (active),148 nM (active),–
CC(=O)OCC(=O)[C@@]1(O)[C@H](C)C[C@H]2[C@@H]3C=C(C)C4=Cc5c(cnn5-c5ccccc5)C[C@]4(C)[C@@H]3[C@@H](O)C[C@@]21C,20900 nM (active),13200 nM (active),–,inactive,inactive,–,–,5260 nM (active),2960 nM (active),1180 nM (active),19300 nM (active),14800 nM (active),11800 nM (active)
CC[C@@H]1C(=O)N(C)c2cnc(Nc3ccc(C(=O)NC4CCC(N5CCN(CC6CC6)CC5)CC4)cc3OC)nc2N1C(C)C (stereo partly specified),–,20.9 nM (active),10.5 nM (active),–,372 nM (active) and 326 nM (active) and 231 nM (active),370 nM (active),74.3 nM (active),–,93.5 nM (active),148 nM (active),2430 nM (active),9.3 nM (active),105 nM (active)
C=CCn1c(=O)c2cnc(Nc3ccc(N4CCN(C)CC4)cc3)nc2n1-c1cccc(C(C)(C)O)n1,1660 nM (active),590 nM (active),590 nM (active),–,3.72 µM (active) and 5.8 µM (active),2620 nM (active),372 nM (active),166 nM (active),74.3 nM (active),83.3 nM (active),611 nM (active),418 nM (active),418 nM (active)
Nc1cc(C(F)(F)F)c(-c2cc(N3CCOCC3)nc(N3CCOCC3)n2)cn1,–,662 nM (active),1870 nM (active),–,469 nM (active) and 1.16 µM (active),–,372 nM (active),296 nM (active),235 nM (active),29.6 nM (active),1530 nM (active),833 nM (active),–
